SF1 inhibitor = inhibitors of human nuclear receptor SF-1; inhibition, % at 10 µM; Q13285; CHO-K1 Gal4-SF-1 LBD luciferase reporter; AID 525; 0.55% of 65,000 active;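 active = inhibition above the mean inhibition of all tested compounds plus 3 SD, cut at about 48% in these data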;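 note: 0% = SF-1 transfected cells with DMSO and 100% = mock-transfected cells lacking SF-1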
Target sequence (Q13285 whole entry, looked up, the tested form may be a part): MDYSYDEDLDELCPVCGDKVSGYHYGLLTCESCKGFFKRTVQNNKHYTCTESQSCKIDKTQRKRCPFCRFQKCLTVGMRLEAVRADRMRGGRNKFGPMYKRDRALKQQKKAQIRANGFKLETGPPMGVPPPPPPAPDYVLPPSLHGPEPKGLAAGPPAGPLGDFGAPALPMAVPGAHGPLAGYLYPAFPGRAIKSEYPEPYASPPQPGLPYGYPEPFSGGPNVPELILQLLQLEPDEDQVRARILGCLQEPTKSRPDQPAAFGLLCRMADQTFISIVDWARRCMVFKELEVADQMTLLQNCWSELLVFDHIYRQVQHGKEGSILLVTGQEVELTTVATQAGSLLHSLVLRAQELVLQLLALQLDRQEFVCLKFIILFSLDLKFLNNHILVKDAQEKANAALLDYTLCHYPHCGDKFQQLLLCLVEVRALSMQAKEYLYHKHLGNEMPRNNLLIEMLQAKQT
Numbers without * were called inactive. The full list was thinned out, with hits kept by preference.

How did COC(=O)c1c(C)[nH]c(C(C)=O)c1C do in these assays?
SF1 inhibitor: -16

What do the screens show for `CCOC(=O)N1CCC(NC(=O)c2ccc(OC)c(CN3CC(=O)N4CCCC4C3=O)c2)CC1` (centres undefined)?
SF1 inhibitor: -5

How did C=CCN(C(=O)Cn1nnc2ccccc21)C(C(=O)NCCOC)c1ccc(OC)cc1OC (centres undefined) do in these assays?
SF1 inhibitor: -4

What do the screens show for `Cc1cccc(NC(=O)c2cc3ccccc3c(=O)o2)n1`?
SF1 inhibitor: -65

Results for CCOC(=O)c1cc(-c2ccco2)nc2c1c(C)nn2-c1ccccc1 ?
SF1 inhibitor: 10

What do the screens show for `COc1ccc(C)cc1NC(=O)c1cc2c(CO)cnc(C)c2oc1=N`?
SF1 inhibitor: -24

What do the screens show for `COC(=O)C1=C(N)N(c2ccc(F)cc2)C2=C(C(=O)CCC2)C1c1ccc2c(c1)OCO2` (centres undefined)?
SF1 inhibitor: 13

What do the screens show for `CCOC(=O)c1c(N)sc(C(=O)Nc2ccc3c(c2)OCO3)c1C`?
SF1 inhibitor: 53*

What do the screens show for `C=CCn1c2ccccc2c2nnc(SCCCn3c(=O)[nH]c4ccccc43)nc21`?
SF1 inhibitor: 6

What do the screens show for `O=S1(=O)C=C(Sc2nc3ccccc3s2)c2ccccc21`?
SF1 inhibitor: 93*

Results for Cc1ccc(C(=O)Nc2c(C(=O)NCc3ccco3)cnn2-c2ccccc2)cc1 ?
SF1 inhibitor: -9

How did CCOC(=O)N1CCc2c(sc3c2C(=O)NC(c2ccc(-c4ccc(Cl)cc4)o2)N3)C1 (centres undefined) do in these assays?
SF1 inhibitor: -12

What do the screens show for `CC(C)(CC(=O)O)Cc1nc(-c2ccc(Cl)cc2)no1`?
SF1 inhibitor: -63

How did Oc1c(CN2CCCCC2)cc(Br)c2cccnc12 do in these assays?
SF1 inhibitor: 69*

Results for CSc1nnc(-c2ccc(S(=O)(=O)N3CCOCC3)cc2)n1CC1CCCO1 (centres undefined) ?
SF1 inhibitor: -1

Results for COc1ccc(CCn2c(-c3ccco3)nc3nc4ccccc4nc32)cc1 ?
SF1 inhibitor: -29

What do the screens show for `O=C(NCCc1ccccc1)c1noc2c1CCCCC2`?
SF1 inhibitor: -60

How did CCSc1nnc(NC(=O)c2ccccn2)s1 do in these assays?
SF1 inhibitor: 55*

What do the screens show for `CCOC(=O)N1CCC(NC(=O)c2cnn3c(C(F)(F)F)cc(-c4cccc(OC)c4)nc23)CC1`?
SF1 inhibitor: 2

How did O=C(CNC(=O)c1ccccc1C(=O)O)c1ccccc1 do in these assays?
SF1 inhibitor: -56

Results for Cc1csc(NC(=O)c2sc3nc(-c4cccs4)ccc3c2N)n1 ?
SF1 inhibitor: -50

Results for Cc1cccc(-n2ncc3c(N(C)C4CCCCC4)ncnc32)c1 ?
SF1 inhibitor: 77*

How did COc1ccccc1C(=O)N1CCN(c2nc3cc(C)c(C)cc3cc2C#N)CC1 do in these assays?
SF1 inhibitor: -19

Results for CCOC(=O)N1CCN(CC(=O)Nc2cc(OCC)ccc2OCC)CC1 ?
SF1 inhibitor: 2

What do the screens show for `CCc1ccc(N2CCCn3c2nc2c3c(=O)n(CCN3CCOCC3)c(=O)n2C)cc1`?
SF1 inhibitor: -18

How did Cc1cc(C(=O)Nc2cccc(C(=O)O)c2)oc1C do in these assays?
SF1 inhibitor: 69*

Results for Cc1ccccc1S(=O)(=O)Cc1ccc(C(=O)N2CCN(c3cccc(C)c3C)CC2)o1 ?
SF1 inhibitor: 82*

Results for CCOC(=O)C(C(=O)OCC)C(=O)c1cc(OC)c(OC)c(OC)c1 ?
SF1 inhibitor: -1

How did CCOC(=O)CC(=O)CSc1nnc2c(n1)[nH]c1ccccc12 do in these assays?
SF1 inhibitor: -53

How did O=c1cc(O)nc2n1CCCS2 do in these assays?
SF1 inhibitor: -6

Results for CCc1nnc2c3cnn(-c4ccc(C)c(C)c4)c3ncn12 ?
SF1 inhibitor: -58

Results for COc1ccc(NC(=O)c2ccco2)c(NC(=O)Cc2cccs2)c1 ?
SF1 inhibitor: -7

What do the screens show for `FC(F)(F)c1ccc(N2CCN(c3cc(-c4ccccc4)nc4ncnn34)CC2)nc1`?
SF1 inhibitor: 71*

How did COc1cc2nc(COc3ccc(C#N)cc3)n(CC#N)c(=O)c2cc1OC do in these assays?
SF1 inhibitor: 10

What do the screens show for `c1ccc(-c2cc(N3CCOCC3)nc(-c3ccccc3)n2)cc1`?
SF1 inhibitor: 2

What do the screens show for `CC(=O)c1c(C)[nH]c(C)c1C(C)=O`?
SF1 inhibitor: 7

How did O=C(c1ccc(CS(=O)(=O)Cc2ccc(Cl)cc2)o1)N1CCCC1 do in these assays?
SF1 inhibitor: 5

Results for O=S1(=O)C=C(Sc2nc3cc(Cl)ccc3o2)c2ccccc21 ?
SF1 inhibitor: 71*

Results for CCOC(=O)c1cnc2c(-c3ccccc3)cnn2c1N ?
SF1 inhibitor: -52

Results for CCOC(=O)C1=C(C)NC2=C(C(=O)CCC2)C1c1cc(OC)ccc1OC (centres undefined) ?
SF1 inhibitor: -2

What do the screens show for `CCOc1ccc(-c2nnc(N)o2)cc1`?
SF1 inhibitor: 3

How did COc1cccc(-c2nnc(SCC(=O)OC(C)C)n2Cc2ccco2)c1 do in these assays?
SF1 inhibitor: 15

Results for CCOC(=O)CSc1nc2ccccc2c(=O)n1NC(=O)c1ccccc1 ?
SF1 inhibitor: -56

Results for Cc1occc1C(=O)Nc1ccc2c(c1)OCO2 ?
SF1 inhibitor: -53

How did COc1ccccc1OCc1csc(NC(=O)c2ccco2)n1 do in these assays?
SF1 inhibitor: -67

Source: PubChem BioAssay
